About 64,000 (15%) of roughly 420,000 compounds were called active. Not shown: some 27% with an inconclusive outcome. Not all results are given here. Values without a mark were called inactive. Calls follow the shape of the dose curve; as a rule, active = well fitted inhibition curve with a large enough effect; inconclusive = small, poorly fitted or top-dose-only effect; inactive = flat fitted curve, though single readings scatter.
assay: qHTS for Inhibitors of human tyrosyl-DNA phosphodiesterase 1 (TDP1): qHTS in cells in absence of CPT; conditions: DT40 Tdp1-/- hTDP1 cells, no CPT, ATP luminescence, 48 h; activity change, negative = growth inhibition: at 46.2 µM (top of the series); also: nearly all actives have a fitted effect of over 55% in size
How it was run: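 DT40 Tdp1-/-;hTDP1 cells, no CPT (DMSO vehicle only), 400 cells/well; compounds pin-transferred; ≥48 hr, 37 °C; CellTiter-Glo 30 min RT dark, luminescence read.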
% is scaled to controls: 0 for no effect and ±100 for the full control effect; potency is read from the fitted curve at half-maximal effect.

SMILES | activity change, negative = growth inhibition | Potency
CCCCc1nnc(NC(=O)CS(=O)(=O)Cc2ccccc2)s1 | -15.5% | –
Cn1c(C(=O)N2CCCC(C(=O)NCc3ccccc3)C2)cc2sccc21 (stereo not drawn) | -15.8% | –
CCCOc1cccc(C(=O)NCCCNC(=O)c2cccnc2)c1 | 12.2% | –
O=S(=O)(NCCc1ccc(Cl)cc1)c1cccs1 | -21.2% | –
O=S(=O)(NN=C1CCCCCCC1)c1ccc(Br)cc1 | -1.76% | –
CCOC(=O)C1CCN(Cc2ccc(-c3ccccc3)cc2)CC1 | 3.59% | –
Cc1cc(N)n(-c2ccc(S(=O)(=O)N3CCCC3)cc2[N+](=O)[O-])n1 | 0.143% | –
Cc1nc2ccc(NC(=O)c3cccc(S(=O)(=O)N4CCOCC4)c3)cc2s1 | – | 20.6 µM (active)
CN(C)C=NC(=O)c1cccn1-c1ncc(C(F)(F)F)cc1Cl | -0.565% | –
CC1(NC(=O)CCS(=O)(=O)c2ccc(Cl)cc2)CCS(=O)(=O)C1 (stereo not drawn) | – | inactive
CC(=O)c1nn(-c2cccc(C(F)(F)F)c2)c(=O)[nH]c1=O | -14.1% | –
COc1ccc(C(=O)Nc2ccc3c(c2)OCO3)cc1OC | -25.8% | –
COc1ccc2c(c1)c(=Cc1ccc(N(C)C)cc1)c1cc(-c3ccccc3)[n+](C)n12 | – | 0.92 µM (active)
CCOc1ccc(S(=O)(=O)N(CC(=O)NCC(F)(F)F)Cc2ccco2)cc1 | -22.4% | –
C=CCC(NCc1ccco1)c1ccc(OC)cc1 (stereo not drawn) | -9.38% | –
CC(C)(C)OC(=O)N(Cc1ccccc1)Cc1ccc(OCc2cccc(NC(=O)c3ccccc3)c2)cc1 | – | 18.4 µM (active)
Cc1ccc(CNC(=O)Nc2nnc([C@H]3C[C@H](O)[C@@H](CO)O3)s2)cc1 | 17.4% | –
CC1(C)CC(=O)C=C(NCCCN2CCCC2=O)C1 | -2.96% | –
CCn1c(SCC(=O)NC2CC2)nnc1-c1ccccn1 | 15.7% | –
Cc1ccc(C)c(NC(=O)NNC(=O)c2ccc3ccccc3c2O)c1 | -26.2% | –
COc1cc(C(=O)Nc2ccc(OCc3cc(=O)n4cc(C)sc4n3)cc2)cc(OC)c1OC | -12.9% | –
O=C(COc1ccc(-n2cnnn2)cc1)Nc1ccccc1Cl | -19.4% | –
CCc1ccc(N2CC(C(=O)N3CCCCCC3)CC2=O)cc1 (stereo not drawn) | -15.7% | –

SMILES | activity change, negative = growth inhibition | Potency
Cn1c(=N)n(CC(O)c2ccccc2)c2ccccc21 (stereo not drawn) | -21.3% | –
CC1CCCCC1NC(=O)CCS(=O)(=O)c1cccc2nonc12 (stereo not drawn) | -13.7% | –
CCC(C(=O)NC(C)(C)C)n1c(-c2ccccc2)nc2ccccc21 (stereo not drawn) | – | 18.4 µM (active)
COc1ccc(-c2csc(Nc3cccc(C)n3)n2)cc1OC | – | 25.9 µM (active)
CC(=NCc1ccco1)C1=C(O)c2ccccc2C1=O | -22.6% | –
Cc1ccc(C(=O)N/N=C/c2cccc3ccccc23)cn1 | -2.46% | –
Cc1[nH]n(-c2ccc([N+](=O)[O-])cc2)c(=O)c1C=NCCN1CCN(C(=O)c2ccccc2F)CC1 | – | 14.6 µM (active)
CN(C)C(=O)c1ccc(-c2cncnc2NC2CCNCC2)cc1 | -0.0941% | –
Cn1ncc2c(N3CCCCC3)nc(NCCCO)nc21 | -1.11% | –
COc1ccc(C(=O)/C=C/c2cccnc2)c(OC)c1 | – | 18.4 µM (active)
O=C(Nc1ccc(C(=O)O)cc1)/C(=C/c1ccc([N+](=O)[O-])cc1)NC(=O)c1ccccc1 | -11.3% | –
Cc1ccc2nc(/C(C#N)=C\c3ccc(OC(=O)c4cccs4)cc3)[nH]c2c1 | – | 6.51 µM (active)
COC(=O)C1CC2=C(CC(C)(C)CC2=O)N(c2ccccc2)C1=O (stereo not drawn) | -16.6% | –
Cc1ccc(NC2(C#N)C(=O)Nc3ccccc32)cc1 (stereo not drawn) | -21.8% | –
C[C@@H](C(=O)N1CCNCC1)n1cc(CCC(=O)O)nn1 | -8.65% | –
CCN(CC(=O)Nc1c(F)cccc1F)C(=O)c1ccc(S(=O)(=O)N2CCCCC2)cc1 | -20.4% | –
COc1ccc(CNC(=O)c2cc3c(=O)[nH]c4ccc(C)cc4c3s2)c(OC)c1 | – | 20.6 µM (active)
COCCNc1nc(NCc2ccc(NC(C)=O)cc2)c2sccc2n1 | -5.82% | –
O=C(N/N=C\c1cccc(Br)c1)c1ccccc1-n1cccc1 | – | inactive
O=C(Cn1c(=S)nc2ccccn21)N1CCc2ccccc2C1 | -9.89% | –
Cc1cccc(CSc2nc3c(c(=O)n2C)SCC3)c1 | – | 14.6 µM (active)
CC(NC(=O)Nc1ccccc1)c1ccccc1 (stereo not drawn) | -10% | –
O=c1c2[nH]c3ccc(Cl)cc3c2ncn1Cc1ccccn1 | 7.63% | –

SMILES | activity change, negative = growth inhibition | Potency
COc1cc(N2C(=O)CSC2=S)cc(OC)c1OC | -1.53% | –
Cn1cnnc1Sc1ccc(CN2CCN(C3CCCC3)C(CCO)C2)o1 (stereo not drawn) | 4.43% | –
O=C(CN(C(=O)c1nsc(Cl)c1Cl)c1cccc(F)c1)NC1CCCC1 | -10.5% | –
O=[N+]([O-])c1ccccc1/C=C/CN1CCCC(CO)C1 (stereo not drawn) | -21.2% | –
CCOc1ccc(CCNC(=O)c2cc3c(=O)n(C)c4ccccc4c3n2C)cc1 | – | 14.6 µM (active)
COc1cccc(/C=N\Nc2nncc(-c3ccccc3)n2)c1 | -26% | –
O=C1CC(c2ccccc2)C(=O)N1c1cccc(O)c1 (stereo not drawn) | -3.05% | –
CCOC(=O)c1ccc(NC(=O)C2CC(=O)Nc3nc4ccccc4n32)cc1 (stereo not drawn) | -2.28% | –
COc1ccc(N2C(=O)CC(SC(C)C)C2=O)cc1 (stereo not drawn) | 9.41% | –
COC(=O)c1ccc([C@@H](O)[C@H](C)C(=O)CC(=O)OC(C)(C)C)cc1 | -16.3% | –
CCOc1cccc2cc(C(=O)OCC(=O)Nc3c(C)cccc3CC)c(=O)oc12 | -14.4% | –
CCOc1ccc(N2CC(C(=O)NCc3ccccn3)CC2=O)cc1 (stereo not drawn) | -0.987% | –
COc1ccc(C(C)=O)cc1COC(=O)Cn1cnc2ccccc2c1=O | -0.295% | –
Cc1cc2cc(CNC(=O)c3cccs3)ccc2[nH]1 | -9.84% | –
Cc1ccc(C)c(SCc2nc3sc(C(=O)O)c(C)c3c(=O)[nH]2)c1 | 2.61% | –
O=C(NCC1CCCO1)c1cc2c([nH]c3ccccc32)c(-c2ccc(F)cc2)n1 (stereo not drawn) | – | 1.84 µM (active)
CC(=O)Nc1ccc(NC(=O)C(C)OC(=O)C2CC(=O)N(CCc3ccccc3)C2)cc1 (stereo not drawn) | -12.2% | –
CC1CCC(NC(=O)CN(C)S(=O)(=O)c2ccc3c(c2)c(=O)n(C)c(=O)n3C)CC1 (stereo not drawn) | 1.05% | –
COc1ccc(-c2cc(C(F)(F)F)n3nc(-c4ccccc4)cc3n2)cc1OC | – | 16.4 µM (active)
COc1ccc(C(C(=O)NCc2ccccc2)N(Cc2cccs2)C(=O)c2cnccn2)cc1 (stereo not drawn) | – | 16.4 µM (active)
CCOC(=O)Cc1csc(SCc2cc(=O)oc3cc(O)ccc23)n1 | – | 13 µM (active)
CCCCC/C=C\CC1OC1CCCCCCCC(=O)O (stereo not drawn) | -12.2% [at 0.628 µM] | –
